A selection: hits, their analogues and other compounds. The true share with any hit is near 7.3%.
Tau fluor cs = counter-screen for tau fibril formation inhibitors. 280,000 compounds, 0.93% hits. Potency, µM (titrated, usually from 57.7 µM), inactives show at the top dose activity change, negative = decrease. AID 1463. tau K18 P301L Alexa594 fluorescence, heparin fibrillization; note: nearly all actives have a fitted effect of over 55% in size
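Human tau K18 P301L (15 uM unlabeled, 0.24 uM Alexa 594-labeled) in 100 mM sodium acetate pH 7 with 20 uM heparin, 6 hr at 37 C. ThT 30 uM added, 1 hr ambient; Alexa 594 FP and total fluorescence read at 555/632 nm.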
RORg inh = ROR gamma (mouse) transcription inhibition; AID 2551; 310,000 compounds, 5.4% hits; Potency, µM (top dose mostly 53.6 µM), inactives show at the highest dose activity change, negative = inhibition, most hits filed as inhibitors; P51450; Drosophila S2 Gal4-RORgamma UAS-luciferase reporter, 20 h; note: nearly all actives have a fitted effect of over 60% in size
Target sequence (P51450 whole entry, looked up, the tested form may be a part): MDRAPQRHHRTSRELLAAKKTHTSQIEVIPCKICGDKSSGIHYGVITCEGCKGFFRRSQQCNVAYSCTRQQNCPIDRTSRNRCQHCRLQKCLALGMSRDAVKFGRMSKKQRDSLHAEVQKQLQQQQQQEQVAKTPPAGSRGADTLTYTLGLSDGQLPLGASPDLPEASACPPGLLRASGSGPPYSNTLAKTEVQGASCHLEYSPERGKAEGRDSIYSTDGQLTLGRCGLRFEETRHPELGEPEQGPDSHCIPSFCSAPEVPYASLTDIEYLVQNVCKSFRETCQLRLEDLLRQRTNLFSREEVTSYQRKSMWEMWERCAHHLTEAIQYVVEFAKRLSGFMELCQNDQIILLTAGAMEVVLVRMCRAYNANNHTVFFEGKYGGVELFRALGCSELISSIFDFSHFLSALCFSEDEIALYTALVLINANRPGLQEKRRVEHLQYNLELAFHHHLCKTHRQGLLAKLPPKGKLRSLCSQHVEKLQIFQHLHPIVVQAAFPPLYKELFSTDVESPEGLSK
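Compounds are pin-transferred onto Drosophila Schneider cells expressing a copper-inducible Gal4–ROR gamma transactivation domain fusion. After 1 hr, copper sulfate is added to 700 uM final; luciferase is read 20 hr later.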
VP16 counter = Gal4-VP16 reporter inhibition counter-screen; Potency, µM (titrated, usually from 53.6 µM), for inactives: at the highest dose activity, negative = inhibition, usual class: inhibitors; Drosophila S2 Gal4-VP16 UAS-luciferase, luminescence, 20 h; AID 2546; 310,000 compounds, 3.5% hits;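 note: Gal4-VP16 expression switched on by copper sulfate through the metallothionein promoter; nearly all actives have a fitted effect of over 50% in size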
Tau ThT inhib = tau fibrillization inhibition (ThT binding) | AID 1460 | 270,000 compounds, 2.1% hits | recombinant tau K18 P301L (four-repeat tau fragment), heparin-induced fibrillization, ThT fluorescence | Potency, µM (highest dose often 57.4 µM), without a hit: at the top dose activity, negative = inhibition, actives largely listed as inhibitors; note: nearly all actives have a fitted effect of over 55% in size
Target sequence (P10636 561-689 P618L limits assumed): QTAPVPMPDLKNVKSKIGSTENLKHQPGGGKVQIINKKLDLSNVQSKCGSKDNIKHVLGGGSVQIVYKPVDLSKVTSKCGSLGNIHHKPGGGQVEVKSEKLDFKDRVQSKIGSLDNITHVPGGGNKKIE
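Heparin-induced (20 uM) aggregation of recombinant human K18 P301L tau, 15 uM unlabeled with 0.24 uM labeled, pH 7 acetate buffer, 6 hr at 37 C with compound. Fibrils quantified by 30 uM ThT fluorescence after 1 hr ambient incubation.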
Tau fibril FP = blocks human tau fibril formation measured by polarization | AID 1468 | 280,000 compounds, 0.39% hits | Potency, µM (top dose mostly 57.7 µM), for inactives: top-dose activity, negative = inhibition, actives largely listed as inhibitors | P10636 | K18 P301L tau heparin fibrillization, Alexa594 FP, 6 h; note: nearly all actives have a fitted effect of over 55% in size
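FP of Alexa 594-tau after heparin (20 uM) induction. Substrate: human K18 P301L, 15 uM unlabeled, 0.24 uM labeled. Buffer 100 mM sodium acetate pH 7. 6 hr, 37 C.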
* hit, by the source's call; ? = inconclusive; . = not tested or not shown; [ ] = dose if it differs, or a comment. Calls come from the whole dose curve; as a rule, active = well fitted curve in the direction sought with a large enough effect; inconclusive = small, poorly fitted or top-dose-only effect, or another doubt; inactive = no such curve, though single readings can be large; an effect the other way counts as inactive or inconclusive. % is set by controls: 0 for no effect and ±100 for the full control effect; potency is the fitted concentration of half-maximal effect.

SMILES	Tau fluor cs	RORg inh	VP16 counter	Tau ThT inhib	Tau fibril FP
Cc1cc(NC(=O)c2cccs2)n(-c2nc3ccccc3[nH]2)n1	4%	13%	-9%	?	-3%
Cc1ccsc1/C=C1\CCc2ccccc2C1=O	-25%	?	11µM*	?	1%
O=C(CN1C(=O)COc2ccc(Cl)cc21)Nc1ccc(F)cc1	-24%	.	.	-4%	-15%
Cc1cc(Cl)ccc1OCC(=O)NC(=S)Nc1ccccc1N1CCOCC1	-1%	4.5µM*	?	-8%	-2%
CC(Cc1cccs1)NC(=O)Nc1ccc(Cl)c(Cl)c1 (configuration not stated)	?	?	-3%	-4%	25µM*
Cc1cc([N+](=O)[O-])ccc1N=Nc1c(N)[nH]n(-c2ccccc2)c1=O	?	18%	-3%	16µM*	?
O=C1NC2(CCCCC2)N=C1c1ccc(Br)cc1	-8%	13µM*	?	0%	0%
CSc1ncccc1C(=O)Nc1nc2ccc(Oc3ccccc3)cc2s1	?	10µM*	?	0%	?
N#CC1=C(N)NC(SCc2ccccc2)=C(C#N)C12CCCC2	?	44%	-13%	-14%	8%
Cc1ccc2nc(-c3ccc(NC(=O)CCN4C(=O)c5ccccc5C4=O)cc3)sc2c1	-4%	5µM*	7.1µM*	-2%	3%
CCN(CC)C(=S)Sc1c(-c2ccccc2)c2cc(Cl)ccc2[nH]c1=O	-29%	8.9µM*	7.9µM*	-9%	-6%
O=C(NCCCc1ccc(F)cc1)C1CCC(=O)N(CCCN2CCCC2=O)C1 (configuration not stated)	.	-2%	2%	.	.
CC(C)(C)OC(=O)[C@H](Cc1ccccc1)NC(=O)c1[nH]cnc1C(=O)N[C@@H](Cc1ccccc1)C(=O)OCc1ccccc1	.	7.1µM*	?	.	.
COc1ccc(CCNC(=S)NC(=O)c2cccc([N+](=O)[O-])c2)cc1OC	.	13µM*	16µM*	.	.
CNC(=S)Nc1cc2oc3ccccc3c2cc1OC	.	7.9µM*	13µM*	.	.
Cc1ccc(/C=C/C(=O)Nc2ccccc2C(N)=O)cc1	1%	3.5µM*	?	2%	-3%
Clc1ccc(-c2nc(-c3ccccn3)no2)cc1Cl	-19%	-31%	-20%	?	-1%
O=C(NC(NCc1ccccn1)(C(F)(F)F)C(F)(F)F)c1ccco1	6%	10µM*	-15%	-10%	-5%
OCCN1CCN(c2ncnc3sc(-c4ccccc4)cc23)CC1	-6%	-12%	5%	-3%	0%
O=C(CN1C(=O)/C(=C/c2cccc(Br)c2)SC1=S)Nc1cccnc1	8.9µM*[quencher]	-8%	23%	?	?
COc1ccc(C(=O)CC(=O)C(=O)Nc2cc(C)ccc2C)cc1	.	7.1µM*	10µM*	.	.
CC(CNC(=O)C1CCCN(S(=O)(=O)N2CCOCC2)C1)c1ccccc1 (configuration not stated)	.	10%	-6%	.	.
O=C(Nc1ccnn1C1CCN(C2CCOCC2)CC1)c1cccc(F)c1	.	-15%	-11%	.	.
O=C(NNc1cc(N2CCCC2)nc(N2CCCC2)n1)c1ccc([N+](=O)[O-])cc1	?	1.4µM*	3.2µM*	?	7%
Cc1ccc(CCNC(=O)C2COc3ccccc3C2)cc1 (configuration not stated)	5%	.	.	-1%	0%
SMILES	Tau fluor cs	RORg inh	VP16 counter	Tau ThT inhib	Tau fibril FP
CCC(C(=O)C(C)C(O)C(C)CCc1ccc(C)c(O)c1C(=O)O)C1OC(CC)(C2CC[C@@](O)(CC)C(C)O2)CC1C (some centres not stated)	-11%	?	10µM*	-20%	-7%
CC(NC(=O)CCn1c(=O)c2cccn2c2ccc(F)cc21)c1ccccc1 (configuration not stated)	-7%	.	.	-1%	-7%
COc1cc(CNn2cn[nH]c2=S)cc(Cl)c1OCc1ccccc1	-16%	3.5µM*	?	-18%	2%
O=C(C1=C[C@@H]2[C@H]3C(=O)N(c4ccc(Cl)cc4)C(=O)[C@H]3[C@@H](C(=O)c3ccc(Cl)cc3)N2C=C1)c1ccccc1	?	-3%	-7%	14µM*	-19%
CC1=NN(c2ccccc2)C(=O)/C1=C/C=C/C=C/N(C)C	-27%	-9%	-25%	16µM*	-5%
O=C(O)COc1nn(Cc2ccccc2)c2ccccc12	.	17%	5%	.	.
O=[N+]([O-])c1ccccc1/C=N/Nc1nc(N2CCCC2)nc(N2CCCC2)n1	-1%	13µM*	-6%	-7%	10%
Cc1ccccc1CCN(C(=O)c1csnn1)C(C(=O)NC1CCCC1)c1ccncc1 (configuration not stated)	.	15%	-11%	.	.
Nc1ccc2nc(-c3cc(Cl)c(N)c(Cl)c3)[nH]c2c1	?	-29%	-24%	14µM*	14%
Cc1ccc(NC(=S)N/N=C/c2ccc(OCCC(C)C)cc2)c(C)c1	-26%	6.3µM*	3.2µM*	-13%	6%
COc1ccc(NC(=O)CSc2nnc(-c3cnccn3)n2C)cc1OC	.	-4%	-8%	.	.
Nc1nonc1-n1nnc(C(=O)N/N=C/c2cccs2)c1CSc1ccccc1	.	?	5µM*	.	.
Cn1c(Oc2ccccc2)nc2c1c(=O)n(Cc1ccc(Cl)cc1Cl)c(=O)n2C	2%	.	.	7%	-5%
CCOC(=O)c1ccccc1NC(=O)N1CC(C)Oc2ccc(C)cc21 (configuration not stated)	2.8µM*[quencher]	.	.	1%	?
COc1cccc(-c2nnc(Nc3nc4c(F)cccc4s3)o2)c1	12%	?	3.5µM*	10%	14%
COc1ccc(NC(=S)NCCc2ccccc2OC)c(OC)c1	-19%	-136%	?	-14%	2%
CCCCCCn1c(SCCCC)nc2c1c(=O)[nH]c(=O)n2C	-2%	-6%[0.365 µM]	.	-13%	-2%
CCOC(=O)N1CCN(S(=O)(=O)c2ccc(OCC)cc2)CC1	-1%	18%	15%	-2%	4%
CC(C)(C)c1cc(CCC(=O)N2CCC2)cc(C(C)(C)C)c1O	.	13µM*	-97%	.	.
CCN(CC)CCNC(=O)c1ccc(NC(=O)/C=C/c2ccc3ccccc3n2)cc1	.	-12%	-9%	.	.
COc1cc(/C=N/n2c(-c3ccccc3)n[nH]c2=S)ccc1O	-25%	2%	1%	?	-5%
Cc1cc(N2CCN(C)CC2)nc2ccc(NC(=O)c3ccc(Br)o3)cc12	?	-16%	-18%	?	9%
CC(C)COc1ccc(CNC(=S)NCc2ccccc2)cc1	?	7.1µM*	18µM*	-22%	-8%
Cc1ccc(NC(=S)N/N=C/c2c(Cl)cccc2Cl)c(C)c1	-27%	0.79µM*	0.89µM*	?	-7%
COc1cc(/C=C2\C(=N)N3N=C(S(C)(=O)=O)SC3=NC2=O)ccc1OCCOc1ccccc1C	.	29%	-1%	.	.
